Source: PubChem BioAssay AID1159580 (chemical genetic matrix, 2015)
The whole screen tested about 5,500 compounds, of which about 2,000 (36%) were called active. Not shown: some 18% with an inconclusive outcome. Rule as the data show it: active = normalized growth mostly below about 0.91 (no sharp cut-off); inconclusive = no clear call, values can overlap the other calls; inactive = mostly above about 0.92. The list shows a part of the results.

Test: chemical genetic growth profiling, strain panel (AID 1159580);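 also: tested at 20 µM; growth read once vehicle control cultures reached saturation at 30 °C; 1 = growth at the plate median or of vehicle wells; lower values mean less growth of the strain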
Details: S. cerevisiae deletion strains, growth OD

Measured: normalized growth

COc1cc(N)c(Cl)cc1C(=O)NC1CCN(Cc2ccccc2)CC1
inactive: locus YAL013W, strain DEP1, hits give low values 0.997 | locus YAL021C, strain ccr4, hits give low values 1 | locus YAL026C, strain drs2, hits give low values 1 | locus YAL030W, strain snc1, hits give low values 1 | locus YBL061C, strain skt5, hits give low values 0.997 | locus YBR009C, strain hhf1, hits give low values 0.999 | locus YBR021W, strain FUR4, hits give low values 1.07 | locus YBR023C, strain chs3, hits give low values 0.995 | locus YBR171W, strain sec66, hits give low values 0.999 | locus YBR229C, strain ROT2, hits give low values 0.988 | locus YBR231C, strain swc5, hits give low values 1 | locus YBR279W, strain paf1, hits give low values 0.999 | locus YCL011C, strain gbp2, hits give low values 0.994 | locus YCL016C, strain dcc1, hits give low values 1 | locus YCL029C, strain bik1, hits give low values 0.962 | locus YCL061C, strain MRC1, hits give low values 0.984 | locus YCL069W, strain vba3, hits give low values 0.993 | locus YCR088W, strain abp1, hits give low values 0.993 | locus YDL005C, strain med2, hits give low values 0.996 | locus YDL035C, strain GPR1, hits give low values 1 | locus YDL040C, strain nat1, hits give low values 0.992 | locus YDL074C, strain BRE1, hits give low values 0.97 | locus YDL101C, strain DUN1, hits give low values 0.981 | locus YDL134C, strain PPH21, hits give low values 0.999 | locus YDL185W, strain tfp1, hits give low values 0.954 | locus YDL192W, strain arf1, hits give low values 0.992 | locus YDR001C, strain nth1, hits give low values 0.999 | locus YDR069C, strain doa4, hits give low values 0.992 | locus YDR101C, strain arx1, hits give low values 0.982 | locus YDR137W, strain rgp1, hits give low values 1.01 | locus YDR150W, strain NUM1, hits give low values 0.987 | locus YDR159W, strain sac3, hits give low values 1 | locus YDR162C, strain NBP2, hits give low values 0.996 | locus YDR195W, strain ref2 0.986 | locus YDR297W, strain sur2, hits give low values 0.994 | locus YDR318W, strain mcm21, hits give low values 0.981 | locus YDR334W, strain swr1, hits give low values 0.998 | locus YDR335W, strain msn5, hits give low values 0.986 | locus YDR388W, hits give low values 0.993 | locus YDR392W, strain spt3, hits give low values 0.995 | locus YDR502C, strain sam2, hits give low values 1.01 | locus YEL003W, strain gim4, hits give low values 0.999 | locus YEL037C, strain rad23, hits give low values 0.996 | locus YEL061C, strain CIN8 (second series), hits give low values 0.998 | locus YEL061C, strain CIN8, hits give low values 0.995 | locus YER015W, strain faa2, hits give low values 1 | locus YER016W, strain bim1, hits give low values 0.994 | locus YER110C, hits give low values 0.995 | locus YER111C, strain swi4, hits give low values 0.991 | locus YER155C, strain BEM2 (second series), hits give low values 0.988 | locus YER155C, strain BEM2, hits give low values 0.982 | locus YER167W, strain BCK2, hits give low values 0.996 | locus YFR010W, strain ubp6, hits give low values 0.999 | locus YGL078C, strain dbp3, hits give low values 0.996 | locus YGL086W, strain mad1, hits give low values 1 | locus YGL167C, strain pmr1, hits give low values 1 | locus YGL173C, strain kem1, hits give low values 0.998 | locus YGL227W, strain vid30, hits give low values 0.998 | locus YGL240W, strain doc1, hits give low values 0.997 | locus YGL248W, strain PDE1, hits give low values 1 | locus YGL253W, strain hxk2, hits give low values 0.992 | locus YGR078C, strain PAC10, hits give low values 0.982 | locus YGR135W, strain pre9, hits give low values 0.998 | locus YGR229C, strain SMI1, hits give low values 1.02 | locus YGR252W, strain gcn5, hits give low values 1.15 | locus YHR013C, strain ard1, hits give low values 0.996 | locus YHR027C, strain rpn1, hits give low values 1 | locus YHR030C, strain SLT2, hits give low values 0.996 | locus YHR079C, strain IRE1 (second series), hits give low values 0.977 | locus YHR094C, strain hxt1, hits give low values 0.974 | locus YHR129C, strain ARP1, hits give low values 0.993 | locus YHR142W, strain chs7, hits give low values 0.993 | locus YHR200W, strain rpn10, hits give low values 0.989 | locus YIL066C, strain RNR3, hits give low values 0.98 | locus YIL073C, strain SPO22, hits give low values 0.997 | locus YIL125W, strain kgd1, hits give low values 0.997 | locus YIR030C, strain dcg1, hits give low values 0.988 | locus YJL092W, strain hpr5, hits give low values 0.987 | locus YJL095W, strain BCK1 (second series), hits give low values 0.998 | locus YJL095W, strain BCK1, hits give low values 0.999 | locus YJL115W, strain asf1, hits give low values 0.987 | locus YJL129C, strain trk1, hits give low values 0.992 | locus YJL134W, strain LCB3, hits give low values 0.998 | locus YJL154C, strain vps35, hits give low values 1 | locus YJL164C, strain tpk1, hits give low values 1 | locus YJL166W, strain qcr8, hits give low values 0.996 | locus YJL168C, strain set2, hits give low values 0.99 | locus YJL187C, strain SWE1 (second series), hits give low values 0.966 | locus YJL187C, strain SWE1, hits give low values 0.99
